Jurkat NFkB inh – inhibitors of the PMA/ionomycin-induced NF-kB reporter in Jurkat cells; PMA/ionomycin-induced NF-kB luciferase reporter, luminescence; inhibition, % at 4 µM; 330,000 tested, 0.53% active; in the data active = inhibition above about 50%
697 NFkB inh – inhibitors of the PMA/ionomycin-induced NF-kB reporter in 697 B cells. inhibition, % at 4 µM. 330,000 tested, 0.33% active. 697 B-cell NF-kB luciferase reporter, 16 h. AID 435022; in the data active = inhibition above about 35%
Gli-Sufu antag – antagonists of Gli-Sufu signaling. Sufu-KO-LIGHT fibroblasts, Gli luciferase reporter luminescence. inhibition, % at 5 µM. 340,000 tested, 0.74% active. AID 588413;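 active = inhibition above about 55%, limit read from the data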
KLF5 inh – inhibitors of KLF5 expression; DLD-1 KLF5 promoter-luciferase reporter, luminescence; 290,000 tested, 0.23% active; AID 1700; inhibition, % at 5 µM;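 active = inhibition above a per-plate limit of that plate's mean compound inhibition plus 3 SD, cut at about 60% in these data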;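 also: higher means less KLF5 promoter-driven luciferase light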
aSyn 5UTR inh – MLPCN primary screen, SNCA 5' untranslated region | inhibition, % (tested at 7.5 µM) | alpha-synuclein 5'UTR reporter, inhibitor activity | AID 1813 | 300,000 tested, 0.82% active; in the data active = inhibition above about 60%;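 also: H4 neuroglioblastoma cells stably carrying SNCA 5'UTR luciferase fusion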
Mdm2-MdmX inh – inhibitors of human Mdm2/MdmX interaction | inhibition, % at 8 µM | SaOS-2 split-luciferase Mdm2/MdmX complementation, luminescence | O15151+Q00987 | 330,000 tested, 3% active;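 active = inhibition of at least 50% at 8 µM in the primary screen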
Target sequence (O15151 whole entry, looked up): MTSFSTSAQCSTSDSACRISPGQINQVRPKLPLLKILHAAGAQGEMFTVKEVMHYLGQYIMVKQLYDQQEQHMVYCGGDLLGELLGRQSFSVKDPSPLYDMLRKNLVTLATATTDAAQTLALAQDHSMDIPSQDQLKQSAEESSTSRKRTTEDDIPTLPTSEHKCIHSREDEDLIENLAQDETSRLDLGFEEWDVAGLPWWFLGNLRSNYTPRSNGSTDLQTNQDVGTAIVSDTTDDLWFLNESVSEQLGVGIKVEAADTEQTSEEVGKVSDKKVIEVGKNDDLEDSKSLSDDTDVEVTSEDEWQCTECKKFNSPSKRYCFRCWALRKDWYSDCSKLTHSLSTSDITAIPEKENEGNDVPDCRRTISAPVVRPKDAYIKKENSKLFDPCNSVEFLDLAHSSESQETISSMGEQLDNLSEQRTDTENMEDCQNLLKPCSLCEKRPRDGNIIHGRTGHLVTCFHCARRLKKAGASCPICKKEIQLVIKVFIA
Target sequence (Q00987 whole entry, looked up): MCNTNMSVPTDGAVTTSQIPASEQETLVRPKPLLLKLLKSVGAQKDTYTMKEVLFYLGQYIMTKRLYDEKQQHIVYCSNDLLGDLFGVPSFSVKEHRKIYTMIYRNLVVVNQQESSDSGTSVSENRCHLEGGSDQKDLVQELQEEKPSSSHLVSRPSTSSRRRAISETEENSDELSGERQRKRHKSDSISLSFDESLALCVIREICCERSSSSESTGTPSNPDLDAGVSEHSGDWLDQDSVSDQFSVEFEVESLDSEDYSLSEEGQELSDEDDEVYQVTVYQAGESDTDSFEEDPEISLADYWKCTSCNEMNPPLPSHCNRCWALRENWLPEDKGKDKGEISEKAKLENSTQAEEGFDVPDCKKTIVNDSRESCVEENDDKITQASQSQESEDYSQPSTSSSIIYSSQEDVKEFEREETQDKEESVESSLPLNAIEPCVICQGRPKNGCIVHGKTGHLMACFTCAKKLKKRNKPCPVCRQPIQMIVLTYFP
Mdm2-MdmX conf – confirmation of human Mdm2/MdmX interaction inhibitors | shares compounds with Mdm2-MdmX inh | Mdm2-MdmX binding, luminescent assay | inhibition, % at 8 µM | 10,000 tested, 55% active | AID 489028; in the data active = inhibition above about 40%
FLuc counter – inhibits full-length luciferase, flagging false Mdm2/MdmX hits; 6,200 tested, 77% active; inhibition, % at 8 µM; shares compounds with Mdm2-MdmX inh; SaOS-2 full-length luciferase counterscreen, luminescence; AID 504607;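 active = mean inhibition at 8 µM reaching about 37%, which flags the compound as non-specific, limit read from the data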;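 also: p53-null SaOS-2 cells with luciferase driven by a doxycycline-inducible promoter; compound on cells about two nights before reading with doxycycline added after day one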
A number is an active result; . = inactive; / = no result shown. Rows were chosen to be rich in hits. Some 4.1% of all compounds tested hit in one or more screens of this group.

SMILES | Jurkat NFkB inh | 697 NFkB inh | Gli-Sufu antag | KLF5 inh | aSyn 5UTR inh | Mdm2-MdmX inh | Mdm2-MdmX conf | FLuc counter
CCOC(=O)c1c(-c2ccccc2)oc2ccc(OCC(O)CN(C)C)cc12 (stereo not given) | . | . | . | . | . | 74 | . | .
Cc1[nH]c2ccccc2c1C(=O)CSc1nc2ccccc2c(=O)n1CCCN1CCOCC1 | . | . | . | . | . | 58.8 | . | /
Cc1cc(C)c(C(=O)/C=C/c2cccc3ccccc23)c(=O)[nH]1 | . | . | . | . | . | 88 | 94 | 58
Cc1ccc2[nH]c3c(=O)n(CC(=O)Nc4ccccc4N4CCN(C)CC4)ncc3c2c1 | . | . | . | . | . | 61.2 | . | /
CC(C)(C)C(=O)CSc1nc(N)cc(=O)[nH]1 | . | . | . | . | . | . | / | /
Cc1sc2nc(-c3ccccn3)[nH]c(=O)c2c1-c1ccccc1 | . | . | . | . | / | 57 | . | /
O=[N+]([O-])c1ccc(N2CCCCC2)cn1 | . | . | . | . | . | . | / | /
N#CC1=C(SCC(N)=O)NC2=C(C(=O)c3ccccc32)C1c1ccc(Cl)cc1 (stereo not given) | . | . | . | . | . | 50.0 | . | /
O=c1[nH]c2ccccc2cc1CN(Cc1ccco1)S(=O)(=O)c1ccccc1 | . | . | . | . | . | . | / | /
Cc1ccc(C(=O)NC(NCC2CCCO2)C(Cl)(Cl)Cl)cc1 (stereo not given) | . | . | . | . | . | . | / | /
Cc1cc(C(=O)CCl)c(C)n1-c1c(C)n(C)n(-c2ccccc2)c1=O | . | . | . | . | . | 51 | . | /
COc1cc2c(cc1OC)CN(C(=O)/C=C/c1cccs1)CC2 | . | . | . | . | . | 65 | 62 | 59
O=C1C(Cl)=C(NCCc2ccccc2)C(=O)c2ccccc21 | / | / | . | / | / | / | / | /
C[C@H](CO)N1C[C@H](C)[C@@H](CN(C)S(=O)(=O)c2cccs2)Oc2ccc(NC(=O)Nc3ccc(C(F)(F)F)cc3)cc2C1=O | . | . | . | / | / | 68 | . | /
CSc1ccc(C2C(C#N)=C(N)Oc3cc4c(cc32)OCO4)cc1 (stereo not given) | . | . | . | . | . | 69.5 | 59.5 | 60.3
C=CCS(=O)(=O)c1nc2ccccc2s1 | . | . | . | . | . | 63 | . | 42
c1ccc(-c2nc(N3CCCCCC3)c3ccccc3n2)nc1 | . | . | . | . | . | 83.6 | 85.8 | .
CCc1ccc(NC(=O)C2=CC(c3cccs3)=NS(=O)(=O)N2C)cc1 | . | . | . | . | . | 71.6 | 57.4 | 44.2
COc1ccc2cc(C3CC(c4cccs4)=NN3C(C)=O)c(Cl)nc2c1 (stereo not given) | . | . | . | . | . | 55 | . | /
Cc1cc(C)cc(NC(=O)[C@H](Cc2c[nH]c3ccccc23)NC(=O)[C@@H]2Cc3ccccc3CN2)c1 | . | . | . | . | . | 60 | . | /
O=C(c1ccccc1F)n1c2c(c3ccccc31)CCCC2 | . | . | . | . | . | 56 | 44 | 56
CC(=O)c1ccc(N2CCN(C(=O)c3cc(-c4cccnc4)nc4ccc(Br)cc34)CC2)cc1 | . | . | . | . | . | . | / | /
Cn1c(N2CCCCC2)nc2c1c(=O)[nH]c(=O)n2C | . | . | . | . | . | . | / | /
CN(C)c1nc(N/N=C\c2ccc(Cl)c([N+](=O)[O-])c2)nc(Nc2ccc(F)cc2)n1 | . | . | . | . | . | 72 | . | /
Cc1cccc(Sc2ccc([N+](=O)[O-])cc2[N+](=O)[O-])n1 | . | . | . | . | . | . | / | /
SMILES | Jurkat NFkB inh | 697 NFkB inh | Gli-Sufu antag | KLF5 inh | aSyn 5UTR inh | Mdm2-MdmX inh | Mdm2-MdmX conf | FLuc counter
O=C(NC1CCCCC1)C1CC(=O)N(CCc2ccc(F)cc2)C1 (stereo not given) | . | . | . | . | . | . | / | /
O=C(Nc1cnn(C23CC4CC(CC(C4)C2)C3)c1)c1cnn2c(C(F)(F)F)cc(-c3ccco3)nc12 | . | . | . | . | . | 58.1 | . | /
Cc1ccc(C(C)C)cc1OCCn1cncn1 | . | . | . | . | . | . | / | /
Fc1ccccc1Cc1noc(CN2CCC(OCc3cccnc3)CC2)n1 | . | . | . | . | . | . | / | /
O=C(O)/C=C/c1cn(-c2ccccc2)nc1-c1ccccc1 | . | . | . | . | . | . | / | /
COc1ccc([C@]2(C(C)C)ON(c3ccccc3C(F)(F)F)C2=O)cc1 | . | . | . | / | / | 82.0 | 41.1 | 51.4
S=C(Nc1ccccc1)Nc1nc2ccccc2n1CCOc1ccc(Br)cc1 | . | . | . | . | . | 95 | . | /
CC(NC(=O)c1cc(-c2ccc(Br)cc2)on1)c1ccccc1 (stereo not given) | . | . | . | . | . | 54 | . | /
COc1ccccc1CNCC(O)(c1ccc(F)cc1)c1ccc(F)cc1 | . | . | . | . | . | . | / | /
CCOc1ccc(CCNC(=O)C(CCC(N)=O)NC(=O)OCc2ccccc2)cc1OCC (stereo not given) | . | . | . | . | . | . | / | /
Cc1csc(NC(=O)c2nn(C)c(C)c2[N+](=O)[O-])n1 | . | . | . | . | . | . | / | /
Cc1nnc2ccc(N3CCN(C(=O)c4ccccc4)CC3)nn12 | . | . | . | . | . | . | / | /
Nc1nc(CCl)nc(Nc2ccc3ccccc3c2)n1 | / | / | . | . | . | / | / | /
Nc1nc(N)nc(-c2ccc(Cl)c(Cl)c2)n1 | . | . | . | / | / | 50.4 | . | /
CCSc1ncc(/C=N/Nc2ccc([N+](=O)[O-])cc2)n1C | . | . | . | . | . | 69 | . | /
O=c1nc2cccc3c2=c(/c1=C(\O)c1ccccc1)c1ccccc1c3=O | . | . | . | . | . | 52 | . | /
Cc1cc(C(C)(C)C)cc(C)c1Cn1c2[n+](c3ccc(C(F)(F)F)cc31)CCCCC2 | . | . | . | . | . | 72 | 48 | 50
O=C1NCN(c2ccccc2)C12CCN(CCCC(c1ccc(F)cc1)c1ccc(F)cc1)CC2 | . | . | / | . | . | 99 | 52 | 73
O=C(NCc1ccccc1Cl)c1cc([N+](=O)[O-])ccc1Cl | . | . | . | . | . | . | / | /
Cc1oc(-c2ccc(Cl)cc2)nc1CN1CCCN(C(=O)c2ccco2)CC1 | . | . | . | . | . | . | / | /
